Assay outcomes: PubChem, several laboratories
Only some compounds are listed: those with a hit (about 1.5% of all), similar ones and a draw of the others.
DAGLB inh: diacylglycerol lipase beta (human) inhibition. hit rate 0.059% among 340,000. Q8NCG7. inhibition, % at 5.17 µM. HEK293T DAGLB membrane lysate, EnzChek fluorogenic substrate; in the data active = inhibition above about 34%
ANO1 activ: mouse TMEM16A channel activation, primary screen. Q8BHY3. HEK293 TMEM16A/YFP-H148Q/I152L, iodide quench fluorescence; hits give low values. B-score at 10 µM. hit rate 0.3% among 340,000. AID 623877;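 active = fluorescence-ratio B-score plate-corrected deviation score at least 3 library SD below zero, with starting fluorescence score within 5 deviations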;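 note: channel opened by trigger with iodide after compound preincubation; score built on the fluorescence ratio of max minus min over baseline; more negative score means more quench and so TMEM16A activation or potentiation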
ABCB6 inh MLPCN: inhibitors of human ABC transporter ABCB6; Q9NP58; K562-ABCB6 porphyrin accumulation, flow cytometry, 1 h; hits give low values; fluorescence ratio to DMSO, % at 10 µM; hit rate 0.19% among 360,000;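 active = fluorescence ratio to DMSO below 75%, the collection mean minus 3 SD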;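 note: signal is porphyrin accumulated inside mitochondria; lower ratio means ABCB6 inhibition with less porphyrin fluorescence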
Target sequence (Q9NP58 whole entry, looked up): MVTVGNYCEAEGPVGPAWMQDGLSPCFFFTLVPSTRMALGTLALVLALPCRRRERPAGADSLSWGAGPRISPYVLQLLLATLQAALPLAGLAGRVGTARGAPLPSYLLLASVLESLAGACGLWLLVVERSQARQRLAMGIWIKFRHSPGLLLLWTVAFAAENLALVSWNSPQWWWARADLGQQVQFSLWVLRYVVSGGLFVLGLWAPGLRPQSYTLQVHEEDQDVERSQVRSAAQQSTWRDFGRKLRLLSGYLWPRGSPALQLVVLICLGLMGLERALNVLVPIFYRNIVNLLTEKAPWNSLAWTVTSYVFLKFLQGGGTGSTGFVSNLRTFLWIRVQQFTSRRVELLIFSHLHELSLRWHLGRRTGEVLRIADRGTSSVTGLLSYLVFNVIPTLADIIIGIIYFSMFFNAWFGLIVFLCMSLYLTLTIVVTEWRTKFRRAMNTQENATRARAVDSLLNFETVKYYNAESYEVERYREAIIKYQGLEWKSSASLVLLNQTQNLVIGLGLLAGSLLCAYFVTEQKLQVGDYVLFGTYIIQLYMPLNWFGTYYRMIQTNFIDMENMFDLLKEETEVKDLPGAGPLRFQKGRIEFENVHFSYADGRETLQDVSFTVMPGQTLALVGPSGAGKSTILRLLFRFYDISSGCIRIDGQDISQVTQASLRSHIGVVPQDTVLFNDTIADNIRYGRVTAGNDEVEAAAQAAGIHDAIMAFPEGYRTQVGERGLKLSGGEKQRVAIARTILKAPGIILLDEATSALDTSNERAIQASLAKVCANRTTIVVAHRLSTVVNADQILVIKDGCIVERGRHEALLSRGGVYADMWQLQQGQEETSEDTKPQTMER
TMEM16A inh: mouse TMEM16A channel inhibition, primary screen; HEK293 TMEM16A/YFP iodide influx fluorescence, ionomycin; Q8BHY3; hit rate 1.2% among 310,000; AID 588511; normalized B-score (activity score, 25-100; higher = stronger inhibition) at 10 µM;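 active = ratio plate-corrected score three or more library SD toward inhibition, starting fluorescence score within five deviations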;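 note: score derived from kinetic fluorescence span divided by baseline fluorescence per well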
iPSC survival up: increases survival of single human iPS cells. hiPSC single-cell survival, ATPlite luminescence; 100% = ROCK inhibitor wells, 0% = DMSO. survival enhancement, % at 20 µM. hit rate 0.044% among 360,000; in the data active = survival enhancement above about 18%;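 note: cells exposed to compounds for 16 hours before the ATP read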
TMEM16A reconf: reconfirmed blocker of mouse TMEM16A calcium-activated chloride channel; shares compounds with TMEM16A inh; hit rate 39% among 2,300; inhibition, % at 10 µM; HEK293 TMEM16A/YFP-H148Q, iodide quench fluorescence; ionomycin added to raise cell calcium; AID 652189;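 active = mean duplicate percent inhibition, scaled so buffer wells are 0 and the reference blocker 100, over three buffer SD above buffer mean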
TMEM16A Ca cntr: alters calcium mobilization in TMEM16A HEK293 cells, counter-screen | TMEM16A/YFP HEK293, Fluo4 calcium mobilization | shares compounds with TMEM16A inh | hit rate 2% among 2,300 | calcium response (% of ionomycin), % at 10 µM;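 active = duplicate-averaged calcium signal over 20% of the ionomycin maximum, relative to buffer baseline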;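 note: each well's signal is peak minus trough fluorescence divided by its pre-addition baseline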
YFP-HEK293 quench: counter-screen for TMEM16A inhibitors: effect in parental YFP-HEK293 cells; shares compounds with TMEM16A inh; 2,300 tested, under 10 active; YFP ratio F(max-min)/F0 at 10 µM; iodide YFP quench, ionomycin; AID 652233;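 active = yellow fluorescent protein signal ratio exceeding the buffer control mean by over 5 SD of those controls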;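 note: ratio is mean of duplicate wells from kinetic YFP trace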
ClC-1 inh: selectivity of TMEM16A inhibitors: inhibition of rat ClC-1 chloride channel | shares compounds with TMEM16A inh | CHO ClC-1-YFP, iodide influx fluorescence quench; iodide control reads 0, buffer control 100 | ratio percent, % at 10 µM | 2,300 tested, under 10 active | AID 652236;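 active = duplicate-mean ratio percent above the mean of iodide-only control wells, which defines zero, plus 5 of their SD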;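 note: higher percent means stronger block of ClC-1 iodide influx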
Numbers stand for hits; - = inactive; . = no result given.

SMILES	DAGLB inh	ANO1 activ	ABCB6 inh MLPCN	TMEM16A inh	iPSC survival up	TMEM16A reconf	TMEM16A Ca cntr	YFP-HEK293 quench	ClC-1 inh
Cc1ccsc1C(=O)NCCc1nnc2ccccn12	-	-	-	-	-	.	.	.	.
CCOC(=O)c1cnc(-n2nc(C)cc2C)nc1NCCO	-	-	-	-	-	.	.	.	.
C=Cn1cc(CNC[C@H]2O[C@@H](n3cnc4c(=O)[nH]c(N)nc43)[C@H](O)[C@@H]2O)c(C)n1	.	.	-	.	-	.	.	.	.
C/C=C(/C)C(=O)OC1c2c(ccc3ccc(=O)oc23)OC(C)(C)C1OC(=O)/C(C)=C\C (stereo unspecified)	-	-	-	25	-	28%	26%	-	-
CC(=O)c1ccc(NC(=S)N2c3ccccc3CC2C)cc1 (stereo unspecified)	-	-	-	-	-	.	.	.	.
O=C(COC(=O)c1ccc2c(c1)OCO2)Nc1ccccc1Cl	-	-	-	.	-	.	.	.	.
O=C(O)C1=CC[C@@H](c2ccc(Cl)cc2)N(S(=O)(=O)c2ccc(Cl)cc2)[C@H]1c1ccc(Br)cc1	-	.	-	.	-	.	.	.	.
CNc1nc(OCCNC(=O)Nc2ccccc2)nc(N2CCOCC2)n1	-	-	-	-	-	.	.	.	.
c1ccc2c(-c3c[nH]c4ccccc34)c3ccccc3nc2c1	-	-	-	25	-	-	-	-	-
Cc1csc(C(C#N)C(=O)c2cc3ccccc3o2)n1 (stereo unspecified)	-	-	-	25	-	30%	-	-	-
O=C(c1ccc(CSc2nc3ccncc3[nH]2)cc1)N1CCCCCC1	-	-	-	-	-	.	.	.	.
COc1ccc(-c2cc(C(F)(F)F)nc(SCC(=O)Nc3cc(C)on3)n2)cc1OC	-	-	-	-	-	.	.	.	.
CSc1nc2ccc(NS(=O)(=O)c3cccc(Cl)c3Cl)cc2s1	-	-	-	100	-	62.0%	-	-	-
O=C(c1noc2c1CSc1ccccc1-2)N1CCN(c2ccc(Cl)cc2)CC1	-	-	-	25	-	-	-	-	-
COc1ccc(Cn2nnnc2C(c2cccs2)N2CCCCCC2)cc1 (stereo unspecified)	-	-	-	100	-	-	-	-	-
Cc1ccc(NC(=O)CNc2cccc(S(=O)(=O)N3CCCC3)c2)cc1F	-	-	-	25	-	22.5%	-	-	-
NC(=O)c1ccsc1NC(=O)COc1ccccc1	-	-	-	25	-	-	-	-	-
CCN(CC)C(=O)c1cc(-c2ccccc2OC)on1	-	-	-	100	-	-	-	-	-
CC1O[C@@H](OC2C(COC3OC(CO)C(O)[C@H](O)C3O)OC(OC3CC[C@]4(C)C(CC[C@@]5(C)[C@@H]4CC=C4[C@@H]6CC(C)(C)CC[C@]6(CO)C(O)C[C@]45C)C3(C)C)C(O)C2O)C(O)C(O)C1O (stereo partly specified)	-	-	-	.	-	.	.	.	.
CN(C)S(=O)(=O)c1cccc(NC(=O)c2ccc(S(=O)(=O)N3CCCC3)cc2)c1	-	-	-	-	-	.	.	.	.
COc1ccc(OCc2n(CC(=O)OC3CC(C)CCC3C(C)C)c3ccccc3[n+]2C)cc1 (stereo unspecified)	-	-	-	-	-	.	.	.	.
Cc1csc(Sc2nc3c(c(=O)[nH]c(=O)n3C)n2Cc2ccccc2Cl)n1	-	-	-	-	-	.	.	.	.
CC(NC(=O)Cn1cnnn1)C12CC3CC(CC(C3)C1)C2 (stereo unspecified)	-	-	-	100	-	-	-	-	-
COc1ccc(NC(=O)N(C)C[C@H]2Oc3ncc(Br)cc3C(=O)N([C@H](C)CO)C[C@@H]2C)cc1	-	.	-	.	-	.	.	.	.
COc1ccc(Cn2c(=O)[nH]c3cc(C(=O)N4CCN(Cc5ccccc5)CC4)ccc3c2=O)cc1	-	-	-	25	-	-	-	-	-
SMILES	DAGLB inh	ANO1 activ	ABCB6 inh MLPCN	TMEM16A inh	iPSC survival up	TMEM16A reconf	TMEM16A Ca cntr	YFP-HEK293 quench	ClC-1 inh
CN1/C(=C\C(=O)COC(=O)c2ccc(O)cc2)C(C)(C)c2ccccc21	-	-	-	-	-	.	.	.	.
O=S(=O)(c1cccc(-c2nnc(SCc3ccc(Cl)cc3)o2)c1)N1CCCCC1	-	-	-	-	-	.	.	.	.
Cc1ccc(C)c(OCC(=O)Nc2nc3ccc([N+](=O)[O-])cc3s2)c1C	-	-	-	100	-	-	-	-	-
CC1(C(=O)Nc2ccc3nc[nH]c3c2)CCN1C(=O)CCc1ccccc1 (stereo unspecified)	.	.	-	.	-	.	.	.	.
O=C(Nc1cccc(S(=O)(=O)N2CCCCC2)c1)c1ccccc1NS(=O)(=O)c1ccc(F)cc1	-	-	-	100	-	40%	-	-	-
CCN(CC)S(=O)(=O)c1cccc(NC(=O)CNc2cccc(S(=O)(=O)N3CCCC3)c2)c1	-	-	-	25	-	-	-	-	-
CSc1ncccc1C(=O)OCC(=O)c1ccccc1	-	-	-	-	-	.	.	.	.
C=CCN(C(=O)CSc1nc2ccsc2c(=O)n1Cc1ccc(C(=O)O)cc1)c1ccccc1	-	.	-	.	-	.	.	.	.
NC(=O)c1ccsc1NC(=O)COC(=O)Cc1c[nH]c2ccccc12	-	-	-	-	-	.	.	.	.
Cc1ccc(S(=O)(=O)NCC(c2ccco2)S(=O)(=O)c2ccccc2)cc1 (stereo unspecified)	-	-	-	25	-	-	-	-	-
CCCc1cc(C(=O)Nc2cccc(Cl)c2C)no1	-	-	-	25	-	-	-	-	-
COc1cc(/C=C2\SC(c3ccc(C)cc3)=NC2=O)cc(OC)c1O	-	-	-	-	-	.	.	.	.
COC(=O)c1scc(C#N)c1N/N=C(\C#N)S(=O)(=O)c1ccc(Cl)cc1	.	-	-	25	-	-	-	-	-
COc1ccc(CC(=O)NCc2ccccc2F)cc1S(=O)(=O)N1CCOCC1	-	.	-	.	-	.	.	.	.
CCN(CC)S(=O)(=O)c1cccc(NC(=O)COC(=O)c2cccs2)c1	-	-	-	25	-	-	-	-	-
CCCc1[nH]nc2c1C1(CCOC1C)C(C#N)=C(N)O2 (stereo unspecified)	-	-	-	25	-	-	-	-	-
CSCCC(NC(=O)c1ccccc1Cl)C(=O)OCC(=O)N1CCCC1=O (stereo unspecified)	-	-	-	-	-	.	.	.	.
CN(C(=O)COC(=O)c1cccc(S(=O)(=O)N2CCCCCC2)c1)C1CCS(=O)(=O)C1 (stereo unspecified)	-	-	-	-	-	.	.	.	.
COc1ccc(NC(=O)N(C)C[C@H]2OCc3cnnn3CCCC(=O)N([C@@H](C)CO)C[C@H]2C)c(OC)c1	-	.	-	.	-	.	.	.	.
O=C(CCc1ccc(O)cc1)c1c(O)cc(O)cc1O	-	-	-	25	-	18%	-	-	-
